Assay outcomes as filed in PubChem BioAssay.
VACV mCherry inh = vaccinia inhibition (mCherry reporter); Vaccinia virus mCherry reporter infection, fluorescence; Potency, µM (series often up to 36.5 µM), inactives show at the top dose activity change, negative = inhibition, actives largely listed as inhibitors; actives 0.63% (n = 310,000); calls by dose curve; tested in A549 cells; note: potency is the fitted concentration of half-maximal effect; nearly all actives have a fitted effect of over 35% in size
LASV entry inh = inhibitors of Lassa virus binding or cell entry | Lassa virus pseudotype entry inhibition, cell reporter | Potency, µM (doses to about 37.9 µM), without a hit: at the top dose activity change, negative = inhibition, hits mostly inhibitors | actives 1.2% (n = 300,000) | AID 540256; calls by dose curve; tested in HEK293 cells; note: potency is the fitted concentration of half-maximal effect; nearly all actives have a fitted effect of over 50% in size
FMDV inh = foot and mouth disease virus antiviral activity | Potency, µM (series often up to 57.9 µM), inactives show at the highest dose activity change, negative = inhibition, hits mostly inhibitors | AID 1159524 | actives 1.2% (n = 410,000) | FMDV antiviral cell-based qHTS; calls by dose curve; tested in HEK293T cells; note: read-out not given here; potency is the fitted concentration of half-maximal effect; nearly all actives have a fitted effect of over 45% in size
Marburg entry inh = blocks Marburg virus binding to or entry into cells. Marburg virus pseudotyped entry inhibition, cell reporter. Potency, µM (top dose mostly 37.8 µM), without a hit: at the highest dose activity change, negative = inhibition, actives largely listed as inhibitors. actives 1.8% (n = 300,000). AID 540276; calls by dose curve; tested in HEK293 cells; note: potency is the fitted concentration of half-maximal effect
HCMV inh = inhibitors of human cytomegalovirus | HFF cells, HCMV-luciferase reporter, 72 h; hits give low values | activity change, negative = inhibition, % at 57.5 µM | actives 4.5% (n = 410,000); in the data active = activity change below about -60%; inconclusive = no clear call, values can overlap the other calls; inactive = above about -39%
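After 16 h attachment at 37C, HFF cells received test compound and HCMV-luciferase (1 PFU/cell); reporter luminescence read 72 h later, data normalized against buffer-only and known inhibitor Salinomycin.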
VACV Venus inh = vaccinia inhibition (Venus reporter); Potency, µM (highest dose often 36.5 µM), inactives show at the top dose activity change, negative = inhibition, most hits filed as inhibitors; actives 0.46% (n = 330,000); AID 720580; Vaccinia virus Venus reporter expression, fluorescence; calls by dose curve; tested in A549 cells; note: potency is the fitted concentration of half-maximal effect; nearly all actives have a fitted effect of over 30% in size
* hit, by the source's call; i = inactive; ? = inconclusive; nt = not tested or not shown; [ ] = another dose, or the depositor's remark. Sampled rows, rich in hits. Any-hit rate of the full collection: about 6.5%. % is set by controls: 0 for no effect and ±100 for the full control effect.

SMILES | VACV mCherry inh | LASV entry inh | FMDV inh | Marburg entry inh | HCMV inh | VACV Venus inh
COc1cc(OC)c(-c2nnc3n(CCc4ccccc4)c(=O)c4ccccc4n23)cc1OC | nt | nt | nt | nt | 7.1 | nt
O=C(Nc1cccc(Cl)c1)Nc1nccs1 | nt | 26.0% | 5.3% | 35.1% | -7.9 | nt
O=[N+]([O-])c1ccc2c(c1)C=C/C2=C\c1ccc(C=S)cc1 | -23.8% | nt | nt | nt | nt | -15.6%
Cc1ccccc1Cc1c(C)nc2nc(SCC(=O)NCCCN3CCCCC3)nn2c1C | -8.0% | ? | -19.5% | ? | nt | -4.9%
COc1ccc2oc3cc(C)[n+]([O-])c(-c4ccc(Cl)cc4)c3c2c1 | i | ? | 35.5µM* | ? | -90.9* | -11.6%
COc1ccccc1NS(=O)(=O)c1cccc(NC(=O)c2cncc(Br)c2)c1 | -9.2% | ? | -4.7% | 3.55µM* | ? | -28.1%
CCOc1ccccc1NC(=O)c1c(NCc2ccc(OC)c(OC)c2OC)sc2c1CCC(C)C2 (stereo unspecified) | -20.2% | ? | -12.3% | nt | 20.7 | -6.4%
C[C@H]1CN([C@@H](C)CO)S(=O)(=O)c2ccc(Br)cc2O[C@@H]1CN(C)Cc1cccc(F)c1 | ? | nt | -5.4% | nt | -20.5 | ?
O=C(N[C@H](Cc1ccccc1)C(O)c1nc2ccccc2[nH]1)c1cccc2ccccc12 (stereo partly specified) | nt | nt | nt | nt | -11.9 | nt
CC(C)c1ccc(OCc2ccc(C(=O)O)o2)cc1 | -14.3% | 3.55µM* | 10µM* | 3.66µM* | -10.0 | 5.8%
CSc1nnc(-c2ccccc2)o1 | -38.1% | 3.5% | 61.3% | 0.7% | -0.8 | -16.2%
Nc1nc(CCl)nc(Nc2ccc3ccccc3c2)n1 | ? | 3.98µM* | -25.7% | ? | -93.1* | ?
CN1C(=O)/C(=C/C=C/c2ccco2)C(=O)NC1=S | 16.7% | nt | ? | nt | 0.0 | 58.4%
Cc1sc2ncnc(N3CCN(S(=O)(=O)c4ccc(C(C)(C)C)cc4)CC3)c2c1C | nt | nt | ? | nt | -81.8* | nt
CCOP(=O)(OCC)c1nc(-c2ccc(Cl)cc2Cl)oc1N1CCCCC1 | -0.5% | 6.31µM* | -20.4% | ? | ? | -24.2%
O=C(NC1CC1)C1=C[C@@H](C2CC2)C[C@@H](OCCCCO)O1 | -12.5% | nt | -7.4% | nt | -9.4 | 5.1%
Cc1ccc(S(=O)(=O)CCSc2nc(C)cc(C)c2C#N)cc1 | 10µM* | ? | nt | ? | -39.4 | 10µM*
COc1ccc(OC)c(NC(=O)NCCc2c[nH]c3ccccc23)c1 | nt | nt | 1.6% | nt | -86.9* | nt
COc1cccc(NC(=S)N2CCN(S(=O)(=O)c3ccc(F)cc3)CC2)c1 | ? | 21.8%[46.1 µM] | 14.1% | -3.3%[46.1 µM] | -63.1* | -22.2%
CCN(CC)CCOC(=O)c1ccc(N/C=C(/C#N)c2nc(-c3ccc(OC)cc3)cs2)cc1 | i | 18.2% | -6.4% | 3.98µM* | -77.2* | -5.0%
Cc1ccc(CNC(=O)CN(C)C2=NS(=O)(=O)c3ccccc32)cc1 | nt | nt | ? | nt | -39.6 | nt
COc1cccc(N2CCN(C(=O)C3CCN(S(=O)(=O)c4ccc5c(c4)CC(C)N5C(C)=O)CC3)CC2)c1 (stereo unspecified) | nt | nt | ? | nt | -20.3 | nt
O=C(O)c1cccnc1SCc1ccccc1 | nt | 2.4% | 30.5% | 14.3% | 4.2 | nt
COC(=O)C1=C(C)N(Cc2ccccc2)C(=NCCc2c[nH]c3ccccc23)NC1c1cccc(F)c1 (stereo unspecified) | nt | ? | nt | -16.8%[14.2 µM] | nt | nt
Cc1ccc(Sc2ncccc2[N+](=O)[O-])cc1 | ? | ? | 0.0% | -4.2%[46.1 µM] | -19.4 | -9.8%
Cc1c(C(=O)N/N=C/c2ccc(N(C)C)cc2)[nH]c2ccc(Cl)cc12 | -16.3% | ? | 41.4% | -23.3% | -76.4* | -7.9%
CN(C)c1ccc(/C=C/c2ccc3c4ccccc4ccc3[n+]2-c2ccccc2)cc1 | i | 11.2µM* | 12.6µM* | ? | -99.0* | i
COc1ccccc1C1=NOC(COc2ccc3c(C)cc(=O)oc3c2)C1 (stereo unspecified) | -13.4% | ? | -9.7% | ? | -94.6* | -29.0%
CCN1CCN(c2ncc3c(n2)CCN(Cc2ccc(OC)c(OC)c2)C3)CC1 | -3.9% | -12.8%[46.1 µM] | -23.5% | nt | -3.6 | -0.4%
CCn1nnnc1NC(=O)c1cc(Cl)c(OC)c(Cl)c1 | i | -3.0%[46.1 µM] | -14.1% | -4.9%[46.1 µM] | -62.9* | -18.8%
